Assay [1] is described as follows: Nuclear factor erythroid 2-related factor 2/antioxidant responsive element (Nrf2/ARE) small molecule agonists: luciferase reporter gene qHTS assay in human keratinocytes (AID 1919969). Note: nearly all actives have a fitted effect of over 35% in size. Note: potency is the fitted concentration of half-maximal effect. A general note: A reporter such as luciferase makes a cellular process visible.
For assay [2], the target named is Gonadotropin-releasing hormone receptor (Homo sapiens) (UniProt P30968). The assay is described as follows: Human gonadotropin-releasing hormone receptor (GnRHR) small molecule agonists, calcium flux assay in GnRHR-HEK293 cells (AID 1920063). Note: nearly all actives have a fitted effect of over 35% in size. In a few lines:
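Cells: HEK293 stably expressing human GnRHR. Steps: overnight (18 h) culture, 1 h calcium dye loading at 37 C, compound addition, kinetic fluorescence read at 480/540 nm. Each compound tested at 15 concentrations in triplicate.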

The target of assay [3] is KiSS-1 receptor (Homo sapiens) (UniProt Q969F8). Kind of assay: Human kisspeptin (KISS1R) small molecule agonists, calcium flux assay in KISS1R-HEK293 cells (AID 1920064; active = well fitted activation curve with a large enough effect in the repeat runs). In a few lines:
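Cells plated and incubated 18 h; dye added, 1 h at 37 C; compounds in DMSO pinned in; signal read at 480/540 nm every second for 3 min. Each compound tested at 15 concentrations in triplicate.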

Assay [4] in a line: G protein-coupled receptor (GPCR) small molecule agonists, calcium flux assay: HEK293 wild type cell line counter screen (AID 1920065). In a few lines:
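Counter-screen of the Tox21 10K library for non-specific calcium release: dye-loaded cells received compounds in DMSO and were monitored by kinetic fluorescence (480/540 nm, 3 min). Fifteen concentrations, run in triplicate.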
Background: A change in cytosolic calcium serves as a functional read-out for many receptors and channels.

Assay [5] can be described thus: p53 small molecule agonists, cell-based qHTS assay with human liver microsomes (AID 1963577).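 Note: p53 response element beta-lactamase reporter cells with liver microsomes plus NADPH.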 A digest of the protocol:
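HLM-supplemented p53RE-bla reporter assay: 16 h compound exposure at 37 C, microsomes and NADPH each 0.5 mg/mL final, read by fluorescence intensity.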
In general terms: qHTS replaces the single test concentration by a dilution series.

Assay [6] can be described thus: p53 small molecule agonists, cell-based qHTS assay with human liver microsomes: qHTS cell viability counter screen (AID 1963579). Note: nearly all actives have a fitted effect of over 45% in size. In a few lines: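 Viability of p53RE-bla cells is measured as CellTiter-Glo luminescence following a 16 h, 37 C incubation with compound, liver microsomes from human donors and NADPH.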
The nature of assay [7]: p53 small molecule agonists, cell-based qHTS assay with rat liver microsomes: qHTS cell viability counter screen (AID 1963580). Note: nearly all actives have a fitted effect of over 45% in size. In a few lines:
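In HCT-116 cells carrying a p53 response element-bla reporter, compounds were metabolically activated in situ by rat liver microsomes with NADPH over 16 h. Cell ATP content then served as the cytotoxicity measure.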

A short description of assay [8]: p53 small molecule agonists, cell-based qHTS assay: qHTS cell viability counter screen (AID 1963581). Note: nearly all actives have a fitted effect of over 45% in size. In a few lines: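 Cells: HCT-116 with p53 response element-driven beta-lactamase. Treatment: 16 h, 37 C, compounds in DMSO. Read: CellTiter-Glo luminescence after 30 min RT.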
A short description of assay [9]: p53 small molecule agonists, cell-based qHTS assay (AID 1963582; active = well fitted activation curve with a large enough effect in the signal ratio in the repeat runs, not every such curve was filed as active; the % refers to the signal ratio; note: potency is the fitted concentration of half-maximal effect). In a few lines: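 Quantitative HTS in p53RE-bla cells: after a 5 h settling period, compounds delivered in DMSO were left on cells for 16 h at 37 C, and reporter induction was measured as fluorescence following 2 h substrate loading.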
Assay [10] deals with 5-hydroxytryptamine receptor 2A (Homo sapiens) (UniProt P28223). The assay is described as follows: 5-hydroxytryptamine receptor 2A (HTR2A) small molecule antagonists, cell-based qHTS assay (AID 1963586). Note: nearly all actives have a fitted effect of over 45% in size. In a few lines:
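Antagonist-mode intracellular calcium assay: DOI (4 nM) added after 5 min compound pre-incubation at room temperature to dye-loaded HTR2A-CHO cells. Fluorescence followed for 3 min, sampled every second.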

Assay [11] has the same target. Kind of assay: 5-hydroxytryptamine receptor 2A (HTR2A) small molecule agonists, cell-based qHTS assay (AID 1963587). Note: nearly all actives have a fitted effect of over 30% in size. In a few lines: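 HTR2A-CHO cells, plated 18 h at 37 C/5% CO2, dye-loaded 1 h at 37 C; compounds in DMSO added by pin tool (agonist mode). Intracellular calcium flux read as kinetic fluorescence on FDSS over 2 min at 1 s intervals.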
The target of assay [12] is Muscarinic acetylcholine receptor M1 (Homo sapiens) (UniProt P11229). The assay is described as follows: Cholinergic receptor muscarinic 1 (CHRM1) small molecule antagonists, cell-based qHTS assay (AID 1963588). Note: nearly all actives have a fitted effect of over 40% in size. In a few lines: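 CHRM1-CHO calcium-flux assay, antagonist mode. Cells were seeded 18 h, dye-loaded 1 h at 37 C and given compound for 5 min at RT, then acetylcholine was added at 50nM. FDSS fluorescence was read 3 min; 15 concentrations, three runs.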

Assay [13] has the same target. Kind of assay: Cholinergic receptor muscarinic 1 (CHRM1) small molecule agonists, cell-based qHTS assay (AID 1963589). Note: nearly all actives have a fitted effect of over 35% in size. A digest of the protocol: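 Agonist-mode qHTS in CHO cells stably carrying human muscarinic M1. Intracellular calcium is tracked by fluorescence every second after compound transfer; each compound runs at 15 concentrations in three independent runs.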

The nature of assay [14]: cAMP Responsive Elements (CRE) small molecule agonists, cell-based qHTS assay (AID 1963590). In a few lines: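 Agonist mode qHTS in CRE-bla HEK 293T cells: compounds dosed from DMSO for 3 h at 37 C/5% CO2, followed by LiveBLAzer B/G FRET substrate for 2 h at room temperature.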
A short description of assay [15]: cAMP Responsive Elements (CRE) small molecule antagonists, cell-based qHTS assay (AID 1963591; active = well fitted inhibition curve with a large enough effect in the signal ratio in the repeat runs, not every such curve was filed as active; the % refers to the signal ratio). A digest of the protocol: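 Antagonist mode: test compounds are co-incubated with the adenylyl cyclase activator NKH477 (0.25 uM final) on CRE-bla HEK293T cells for 3 h at 37 °C, followed by LiveBLAzer substrate loading.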
For assay [16], the target named is D(2) dopamine receptor (Homo sapiens) (UniProt P14416). The assay is described as follows: Dopamine D2 receptor (DRD2) small molecule agonists, cell-based qHTS assay (AID 1963594). Note: nearly all actives have a fitted effect of over 35% in size. In a few lines:
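HEK293 cells stably expressing DRD2 were cultured 24 h at 37 C, then given Ro20-1724 (0.1 mM final) and compounds for 10 min at room temperature. NKH477 (200nM) was then added for 30 min. cAMP was read by HTRF.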

The target is the same in assay [17]. The assay is described as follows: Dopamine D2 receptor (DRD2) small molecule antagonists, cell-based qHTS assay (AID 1963595; active = well fitted inhibition curve with a large enough effect in the signal ratio in the repeat runs, with a control signal flat; the % refers to the signal ratio). A digest of the protocol:
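HTRF cAMP read-out at 665 and 620 nm emission (340 nm excitation). Antagonist mode: compounds were tested against 12 nM quinpirole in DRD2-HEK293 cells, with 200 nM NKH477 raising cAMP and 0.1 mM Ro20-1724 blocking its breakdown.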

A short description of assay [18]: p53 small molecule agonists, cell-based qHTS assay with rat liver microsomes (AID 1963578). In a few lines:
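Quantitative HTS of the Tox21 10K library: p53RE-bla cells, rat liver microsomes plus NADPH at 0.5 mg/mL final each, 16 h at 37 C, beta-lactamase fluorescence detection.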

Assay [19] concerns the target Beta-2 adrenergic receptor (Homo sapiens) (UniProt P07550). Kind of assay: Adrenergic beta2 receptor (ADRB2) small molecule antagonists, cell-based qHTS assay (AID 1963592). Note: series mostly up to about 92 µM; nearly all actives have a fitted effect of over 50% in size. In a few lines:
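Cells (CHO, stable ADRB2 overexpression) incubated 18-20hr at 37C; compounds added from DMSO; agonist mix (1nM isoproterenol, 100uM IBMX, 25uM Ro-20-1724) added; 0.5hr RT; d2-cAMP and anti-cAMP-cryptate added; 1hr RT; 665/615 nm read.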

Assay [20] has the same target. The assay is described as follows: Adrenergic beta2 receptor (ADRB2) small molecule agonists, cell-based qHTS assay (AID 1963593).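 Note: CHO cells stably overexpressing human ADRB2.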 A digest of the protocol:
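CHO cells stably over-expressing ADRB2 were plated overnight at 37C, then dosed with compounds plus a stimulation mix containing 100uM IBMX and 25uM Ro-20-1724 for 0.5hr at room temperature. cAMP was measured by HTRF competition, 1hr.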

Results filed as inconclusive are left out. Where a structure was tested more than once in an assay, its records may differ in their call. Activity calls are given as the source filed them. Unless noted, calls come from the whole dose curve.

Muscarinic acetylcholine receptor M1 (Homo sapiens), sequence (P11229 whole entry, looked up): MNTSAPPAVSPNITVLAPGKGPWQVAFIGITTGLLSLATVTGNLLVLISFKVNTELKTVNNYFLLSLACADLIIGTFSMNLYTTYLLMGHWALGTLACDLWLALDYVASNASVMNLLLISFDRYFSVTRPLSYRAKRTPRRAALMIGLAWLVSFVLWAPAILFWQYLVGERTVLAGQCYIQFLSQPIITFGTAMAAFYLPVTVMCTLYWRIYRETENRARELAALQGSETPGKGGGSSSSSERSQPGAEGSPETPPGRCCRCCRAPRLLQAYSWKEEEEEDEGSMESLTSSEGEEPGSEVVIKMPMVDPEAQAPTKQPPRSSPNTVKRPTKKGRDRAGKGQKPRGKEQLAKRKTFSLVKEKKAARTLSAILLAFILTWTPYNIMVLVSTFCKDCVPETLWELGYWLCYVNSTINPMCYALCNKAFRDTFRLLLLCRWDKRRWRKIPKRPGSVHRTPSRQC
KiSS-1 receptor (Homo sapiens), sequence (Q969F8 whole entry, looked up): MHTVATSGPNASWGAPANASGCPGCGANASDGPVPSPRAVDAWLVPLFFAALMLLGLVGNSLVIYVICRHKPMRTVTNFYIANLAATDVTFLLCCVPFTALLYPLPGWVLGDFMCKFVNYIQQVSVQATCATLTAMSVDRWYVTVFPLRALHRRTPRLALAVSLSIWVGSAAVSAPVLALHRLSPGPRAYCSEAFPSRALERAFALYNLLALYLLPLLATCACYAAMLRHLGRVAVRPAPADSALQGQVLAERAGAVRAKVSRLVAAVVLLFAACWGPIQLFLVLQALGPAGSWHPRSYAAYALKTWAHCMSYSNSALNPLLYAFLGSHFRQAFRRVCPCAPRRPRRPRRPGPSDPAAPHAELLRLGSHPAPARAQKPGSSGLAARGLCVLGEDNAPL
Gonadotropin-releasing hormone receptor (Homo sapiens), sequence (P30968 whole entry, looked up): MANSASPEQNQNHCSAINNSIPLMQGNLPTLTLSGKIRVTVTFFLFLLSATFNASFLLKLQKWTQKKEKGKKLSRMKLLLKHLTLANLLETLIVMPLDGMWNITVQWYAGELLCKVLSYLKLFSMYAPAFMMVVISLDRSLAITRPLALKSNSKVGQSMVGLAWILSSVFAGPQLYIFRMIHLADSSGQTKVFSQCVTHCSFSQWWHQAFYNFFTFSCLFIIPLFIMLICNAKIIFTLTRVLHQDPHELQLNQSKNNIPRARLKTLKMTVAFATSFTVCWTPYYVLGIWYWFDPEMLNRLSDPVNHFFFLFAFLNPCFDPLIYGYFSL
5-hydroxytryptamine receptor 2A (Homo sapiens), sequence (P28223 whole entry, looked up): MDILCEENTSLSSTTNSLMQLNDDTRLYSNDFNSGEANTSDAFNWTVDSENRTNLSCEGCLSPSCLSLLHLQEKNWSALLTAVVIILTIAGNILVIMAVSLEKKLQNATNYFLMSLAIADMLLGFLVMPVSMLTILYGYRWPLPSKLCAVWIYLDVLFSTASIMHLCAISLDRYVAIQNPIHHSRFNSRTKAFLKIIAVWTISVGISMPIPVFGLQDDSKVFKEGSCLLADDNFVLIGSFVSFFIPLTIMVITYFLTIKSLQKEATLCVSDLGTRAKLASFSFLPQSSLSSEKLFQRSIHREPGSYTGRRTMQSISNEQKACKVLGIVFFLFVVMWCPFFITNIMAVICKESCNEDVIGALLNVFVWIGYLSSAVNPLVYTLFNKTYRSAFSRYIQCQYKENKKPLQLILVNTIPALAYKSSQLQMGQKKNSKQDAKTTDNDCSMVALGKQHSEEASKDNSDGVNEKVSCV
D(2) dopamine receptor (Homo sapiens), sequence (P14416 whole entry, looked up): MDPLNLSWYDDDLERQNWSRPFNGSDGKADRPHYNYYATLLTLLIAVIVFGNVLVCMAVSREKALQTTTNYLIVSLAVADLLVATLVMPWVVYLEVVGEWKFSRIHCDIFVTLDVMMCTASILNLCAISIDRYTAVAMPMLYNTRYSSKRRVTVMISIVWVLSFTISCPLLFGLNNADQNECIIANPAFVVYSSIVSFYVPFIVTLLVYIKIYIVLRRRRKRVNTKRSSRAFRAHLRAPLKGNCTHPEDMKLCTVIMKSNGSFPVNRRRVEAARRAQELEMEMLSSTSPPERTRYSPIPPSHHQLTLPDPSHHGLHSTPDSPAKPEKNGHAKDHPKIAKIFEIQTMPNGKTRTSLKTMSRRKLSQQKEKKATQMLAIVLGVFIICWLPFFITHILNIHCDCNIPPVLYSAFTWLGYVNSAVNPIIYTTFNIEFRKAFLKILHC
Beta-2 adrenergic receptor (Homo sapiens), sequence (P07550 whole entry, looked up): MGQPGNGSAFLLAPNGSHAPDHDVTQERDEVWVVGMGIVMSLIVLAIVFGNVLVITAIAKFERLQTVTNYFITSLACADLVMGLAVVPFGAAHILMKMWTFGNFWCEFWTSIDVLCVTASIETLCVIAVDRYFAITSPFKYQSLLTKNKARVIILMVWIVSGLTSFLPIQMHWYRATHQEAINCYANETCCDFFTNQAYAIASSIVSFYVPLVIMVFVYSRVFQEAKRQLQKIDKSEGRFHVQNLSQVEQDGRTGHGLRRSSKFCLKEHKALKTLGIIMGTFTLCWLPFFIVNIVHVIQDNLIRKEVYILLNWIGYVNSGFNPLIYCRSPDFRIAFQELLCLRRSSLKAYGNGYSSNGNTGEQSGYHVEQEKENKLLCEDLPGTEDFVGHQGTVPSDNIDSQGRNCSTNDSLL

Turning to `CCOCCOCCO`, the Potency result in [1], in [2], in assay [3], in [4], in [5] and in assay [6] was “inactive” in each case. The Potency result in [7], in assay [8], in [9], in assay [10], in assay [11] and in assay [12] was “inactive” throughout. For the same molecule, the Potency result in assay [13], in assay [14], in assay [15], in assay [16] and in assay [17] was “inactive” throughout.
In the case of `CCCCCCCCCC(=O)O`, the Potency entry in [1], in assay [2], in [3], in assay [4], in assay [18] and in assay [6] was “inactive” each time. For the same molecule, the Potency result in [7], in assay [8], in [9], in [10], in assay [11] and in assay [12] was “inactive” each time. In addition, the Potency entry in assay [13], in [15], in assay [19], in assay [16] and in assay [17] was “inactive” throughout.
As for `C#C[C@]1(O)CC[C@H]2[C@@H]3CCc4cc(O)ccc4[C@H]3CC[C@@]21C`, the Potency result in assay [1], in [2], in [3], in assay [4], in [5] and in assay [18] was “inactive” each time. Further, the Potency result in [6], in assay [7], in assay [8], in assay [19], in assay [20] and in assay [16] was “inactive” throughout. In addition, in [17], the Potency result is “inactive”. Moreover, the Potency in assay [9] is 16.1 µM (active).
For `CC1(C)OC(=O)NC1=O`, the Potency result in assay [1], in [2], in assay [3], in assay [4], in [5] and in assay [18] was “inactive” throughout. The Potency result in assay [6], in assay [7], in assay [8], in assay [10], in assay [11] and in [12] was “inactive” in each case. The Potency result in [13], in [14], in assay [15], in assay [19], in assay [20] and in assay [16] was “inactive” each time. Besides, the Potency entry in [17] was “inactive”.
As to `O=S(=O)(O)c1ccc2ccccc2c1`, the Potency entry in assay [1], in [2], in assay [3], in assay [4], in assay [5] and in [18] was “inactive” throughout. Further, the Potency entry in [6], in [8], in assay [9], in assay [10], in assay [11] and in assay [13] was “inactive” in each case. Also, the Potency entry in assay [14], in [15], in [19], in [20] and in assay [16] was “inactive” each time.
In the case of `CCCCCCCCCCCCCCCO`, the Potency in assay [1] was 54.9 µM (active) and inactive. Besides, the Potency entry in [2], in assay [3], in assay [4], in assay [5], in assay [18] and in assay [6] was “inactive” each time. Moreover, the Potency result in [7], in [8], in assay [9], in assay [10], in assay [11] and in assay [12] was “inactive” in each case. Also, the Potency result in assay [13], in assay [14], in [15], in assay [19], in assay [16] and in assay [17] was “inactive” in each case.
As for `C/C=C/C(=O)N(CC)c1ccccc1C`, the Potency result in assay [1], in [2], in [3], in [4], in [5] and in [18] was “inactive” throughout. Besides, the Potency result in assay [6], in assay [7], in assay [8], in assay [9], in assay [14] and in assay [15] was “inactive” throughout. For the same molecule, the Potency result in [19], in assay [16] and in assay [17] was “inactive” each time.
As for `CC1=NN(c2ccccc2)C(=O)C1`, the Potency result in assay [1], in assay [2], in [3], in [4], in assay [5] and in [18] was “inactive” each time. Besides, the Potency entry in assay [6], in assay [7], in assay [8], in assay [9], in assay [14] and in [15] was “inactive” in each case. The Potency result in [19], in assay [20], in [16] and in [17] was “inactive” in each case.

For the origin of these results see PubChem BioAssay (Tox21).
